Screening results from PubChem BioAssay.
Compounds with a hit are over-represented: about 5.9% of the library has one in this group of screens.
S2 tox: viability counter-screen for ATXN expression inhibitors | S2 cells (HEK-293 line with an ATXN2-luciferase reporter) viability, CellTiter-Fluor protease fluorescence, 24 h | Potency, µM (highest dose often 56.7 µM), usual class: cytotoxic | hit rate 0.49% among 400,000 | AID 651635; further: nearly all actives have a fitted effect of over 40% in size
HepG2 tox-1: kills HepG2 cells in TGF-b inhibitor counter-screen; HepG2 CAGA-GFP viability, ATP luminescence, 18 h; Potency, µM (series often up to 46.1 µM), without a hit: top-dose activity change, negative = cytotoxicity, actives largely listed as cytotoxic; hit rate 0.76% among 410,000; AID 588856
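HepG2 CAGA-GFP cells (1000/well, DMEM with 1% FBS) received compound, then TGF-beta at 500 pg/mL final, and were incubated 18 hours at 37 degrees C. Viability was read by CellTiter-Glo luminescence. Media-only wells were set as complete cell-killing and DMSO as no toxicity.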
ATXN2 expr inh: reduces ATXN2 reporter expression in HEK-293 cells. HEK-293 ATXN2-luciferase reporter, luminescence, 24 h. Potency, µM (series often up to 57 µM), without a hit: top-dose activity change, negative = inhibition, most hits filed as inhibitors. hit rate 0.72% among 360,000. AID 1745845; further: on the % scale 0 is the no-effect control and ±100 the full control effect; nearly all actives have a fitted effect of over 55% in size
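qHTS (up to 57 uM final) was run with 24 h compound exposure of reporter cells at 37 °C. Each well was multiplexed: SteadyGlo luminescence measured ATXN2-luciferase expression after a fluorogenic Gly-Phe-AFC viability readout (25 uM final).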
TGFb inhibitor: TGF-b pathway inhibition; Potency, µM (titrated, usually from 46.1 µM), for inactives: top-dose activity, negative = inhibition, actives largely listed as inhibitors; hit rate 1.2% among 410,000; AID 588855; HepG2 CAGA-GFP TGF-b/SMAD3 reporter, GFP fluorescence, 18 h; TGF-beta stimulated, 500 pg/mL final; further: on the % scale 0 is the no-effect control and ±100 the full control effect; nearly all actives have a fitted effect of over 65% in size
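Inhibition of TGF-beta-driven CAGA-GFP reporter expression in HEPG2 cells is measured by cellular GFP fluorescence after 18 h stimulation with 500 pg/mL recombinant TGF-beta in 1% FBS medium at 37 degrees C.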
KB-3-1 cytotox: kills parental KB-3-1 adenocarcinoma cells; AID 1347075; KB-3-1 viability, CellTiter-Glo ATP luminescence, 72 h; Potency, µM (series often up to 46.1 µM), usual class: cytotoxic; hit rate 1.4% among 400,000; further: on the % scale 0 is the no-effect control and ±100 the full control effect; nearly all actives have a fitted effect of over 60% in size
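Cells are dispensed, compounds pinned in, plates held at 37 °C for 72 h, then CellTiter-Glo is added and luminescence read after 10 minutes. Cell line: parental KB-3-1 in phenol-red-free DMEM, 10% FBS.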
KB-V1 cytotox: kills drug-selected multidrug resistant KB-V1 cells; KB-V1 MDR cells viability, CellTiter-Glo, 72 h; Potency, µM (top dose mostly 46.1 µM), usual class: cytotoxic; hit rate 3.4% among 400,000; AID 1347076; further: on the % scale 0 is the no-effect control and ±100 the full control effect; nearly all actives have a fitted effect of over 60% in size
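Drug-selected KB-V1 cells, grown in DMEM lacking phenol red with 10% FBS, receive compound titrations; after three days at 37 degrees C, surviving cell ATP is quantified by CellTiter-Glo luminescence and responses normalized and curve-fitted.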
TGFb CAGA inh: confirmation of TGF-b signaling inhibitors in HepG2 reporter cells. shares compounds with TGFb inhibitor. HepG2 CAGA-GFP TGF-b reporter, GFP fluorescence, 18 h; cells stimulated with TGF-beta, 500 pg/mL. Potency, µM (doses to about 46.1 µM), for inactives: top-dose activity, negative = inhibition, actives largely listed as inhibitors. hit rate 63% among 1,600; further: on the % scale 0 is the no-effect control and ±100 the full control effect; nearly all actives have a fitted effect of over 65% in size
HepG2 tox-2: counter-screen for TGF-b inhibitors: cytotoxicity in HepG2 cells | HepG2 CAGA-GFP viability, ATP luminescence, 18 h; cells stimulated with TGF-beta, 500 pg/mL | AID 720535 | shares compounds with TGFb inhibitor | hit rate 27% among 1,600 | Potency, µM (doses to about 46.1 µM), inactives show at the highest dose activity, negative = cytotoxicity, most hits filed as inhibitors; further: on the % scale 0 is the no-effect control and ±100 the full control effect; nearly all actives have a fitted effect of over 70% in size
CCL64 TGFb inh: TGF-b inhibition, CCL64 orthogonal assay | hit rate 41% among 1,600 | CCL64 CAGA-GFP reporter, TGF-b stimulated, GFP fluorescence, 18 h | Potency, µM (series often up to 46.1 µM), for the others: at the highest dose activity, negative = inhibition, most hits filed as inhibitors | shares compounds with TGFb inhibitor; further: nearly all actives have a fitted effect of over 65% in size
TGFb COP inh: TGF-b inhibition validated with COP promoter; hit rate 3% among 1,600; AID 720537; shares compounds with TGFb inhibitor; Potency, µM (titrated, usually from 46.1 µM), for inactives: top-dose activity, negative = inhibition, usual class: inhibitors; HepG2 COP-GFP TGF-b reporter, GFP fluorescence, 18 h; cells stimulated by added recombinant TGF-beta; further: nearly all actives have a fitted effect of over 70% in size
Numbers without * were called inactive; i = inactive; ? = inconclusive; / = no result shown. The call rests on the fitted dose curve; in most records, active means well fitted curve in the direction sought with a large enough effect; inconclusive means small, poorly fitted or top-dose-only effect, or another doubt; inactive means no such curve, though single readings can be large; an effect the other way counts as inactive or inconclusive. Potency means the concentration at half of the fitted maximal effect.

SMILES	S2 tox	HepG2 tox-1	ATXN2 expr inh	TGFb inhibitor	KB-3-1 cytotox	KB-V1 cytotox	TGFb CAGA inh	HepG2 tox-2	CCL64 TGFb inh	TGFb COP inh
O=C1OCCN1C(=O)[C@H]1[C@H](c2ccc([N+](=O)[O-])cc2)C(c2cccc(Cl)c2)=NN1c1ccccc1	?	-8.2%	-2.2%	?	i	i	-26.7%	-18.1%	-0.2%	-5.0%
CN(CCOc1ccccc1)Cc1ccccc1	i	2.1%	-4.8%	0.4%	i	i	/	/	/	/
CCOc1c(Cl)cc(/C=N/NC(N)=S)cc1OC	i	5.8%	/	14.1µM*	i	7.31µM*	?	5.7%	?	-28.4%
COc1ccc(Cl)cc1C(=O)NCCN(C)C	i	-15.8%	-6.3%	-5.4%	i	i	/	/	/	/
O=C(COc1cccc2ccccc12)Nc1ccc(Cl)cc1C(=O)O	i	-17.3%	56.7%	11.2µM*	?	i	16.4µM*	8.2µM*	?	54.7%
COc1cc(O)ccc1/C=N/NC(=O)c1ccc([N+](=O)[O-])cc1	i	-1.9%	-9.5%	-1.7%	i	i	/	/	/	/
COc1ccc(OC)c(NC(=O)NNC(=O)CCCOc2ccc(Cl)cc2C)c1	i	-21.2%	-21.5%	?	i	?	16.4µM*	-11.1%	4.5%	20.1%
CCn1c(=O)c(C(=O)Nc2nc3ccccc3[nH]2)c(O)c2ccccc21	i	-59.8%	-26.3%	2µM*	11.6µM*	1.16µM*	-24.7%	?	?	34.0%
COc1cccc(C(=O)Nc2ccccc2OCc2cc(=O)n3ccccc3n2)c1	/	-24.3%	/	-5.2%	/	/	/	/	/	/
C/C(=N/NC(=O)c1ccccn1)c1ccc(O)cc1	i	-2.9%	/	5.5%	i	i	/	/	/	/
COc1ccc(C(=O)C(CCC(CNC(C)(C)C)C(=O)c2ccc(OC)cc2)CNC(C)(C)C)cc1 (stereo not drawn)	?	-81.4%	?	7.08µM*	?	?	?	18.4µM*	4.11µM*	?
CC(=O)Oc1ccc(-c2ccc(C(=O)Nc3cccc(S(=O)(=O)N4CCOCC4)c3)cc2)cc1	i	-14.2%	-35.1%	11.2µM*	?	?	20.6µM*	?	?	17.5%
CCn1nnnc1NCc1ccc(OCc2c(F)cccc2Cl)c(OC)c1	i	21.4%	/	-14.0%	i	?	/	/	/	/
NC(=S)N/N=C/c1cccc(/C=N/NC(N)=S)c1	i	-8.2%	16.7%	4.1%	i	i	/	/	/	/
CCCCC(=O)Nc1nc(C)c(-c2csc(Nc3ccccc3OC)n2)s1	i	-0.6%	-5.9%	-3.7%	?	i	/	/	/	/
